Experimental data taken from PubChem BioAssay AID1159580 (chemical genetic matrix, 2015).
Hit rate of the full screen: of about 5,500 compounds, about 2,000 (36%) were called active. Inconclusive results (about 18%) are left out. No stated cut-off is given here; in the data, active means normalized growth mostly below about 0.91 (no sharp cut-off); inconclusive means no clear call, values can overlap the other calls; inactive means mostly above about 0.92. Some of the results follow.

Assay: chemical genetic growth profiling, strain panel (AID 1159580);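 further: tested at 20 µM; growth read once vehicle control cultures reached saturation at 30 °C; 1 = growth at the plate median or of vehicle wells; lower values mean less growth of the strain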
Conditions: S. cerevisiae deletion strains, growth OD

Measured: normalized growth

O=C1C(NCc2ccccc2)=C(NCc2ccccc2)C(=O)c2ccccc21
active: locus YDR226W, strain ADK1, hits give low values 0.893 | locus YFR028C, strain CDC14, hits give low values 0.881 | locus YJR016C, strain ILV3, hits give low values 0.898 | locus YNL207W, strain RIO2, hits give low values 0.874
inactive: locus YAR019C, strain CDC15, hits give low values 0.929 | locus YBL105C, strain PKC1, hits give low values 0.915 | locus YBR135W, strain CKS1, hits give low values 0.918 | locus YBR136W, strain MEC1, hits give low values 0.913 | locus YBR160W, strain CDC28, hits give low values 0.92 | locus YDL017W, strain CDC7, hits give low values 0.922 | locus YDL028C, strain MPS1, hits give low values 0.904 | locus YDL101C, strain DUN1, hits give low values 0.916 | locus YDL108W, strain KIN28, hits give low values 0.897 | locus YDL132W, strain cdc53, hits give low values 0.907 | locus YDL214C, strain PRR2, hits give low values 0.869 | locus YDR052C, strain DBF4, hits give low values 0.931 | locus YDR054C, strain cdc34, hits give low values 0.921 | locus YDR477W, strain SNF1, hits give low values 0.839 | locus YER123W, strain YCK3, hits give low values 0.845 | locus YER133W, strain GLC7, hits give low values 0.839 | locus YFL009W, strain cdc4, hits give low values 0.902 | locus YFL029C, strain CAK1, hits give low values 0.913 | locus YFR003C, strain YPI1, hits give low values 0.912 | locus YFR019W, strain FAB1, hits give low values 0.942 | locus YGR040W, strain KSS1, hits give low values 0.825 | locus YGR052W, strain FMP48, hits give low values 0.893 | locus YGR092W, strain DBF2, hits give low values 0.744 | locus YHR030C, strain SLT2, hits give low values 0.885 | locus YHR079C, strain IRE1, hits give low values 0.979 | locus YHR082C, strain KSP1, hits give low values 0.883 | locus YHR205W, strain SCH9, hits give low values 0.931 | locus YIL147C, strain SLN1, hits give low values 0.895 | locus YJL095W, strain BCK1, hits give low values 0.886 | locus YJL128C, strain PBS2, hits give low values 0.885 | locus YJL157C, strain FAR1, hits give low values 0.833 | locus YJR066W, strain TOR1 (second series), hits give low values 0.775 | locus YJR066W, strain TOR1, hits give low values 0.879 | locus YKL048C, strain ELM1, hits give low values 0.829 | locus YKL067W, strain YNK1, hits give low values 0.862 | locus YKL101W, strain HSL1, hits give low values 0.875 | locus YKL193C, strain SDS22, hits give low values 0.906 | locus YKL203C, strain TOR2, hits give low values 0.84 | locus YLR113W, strain HOG1, hits give low values 0.895 | locus YLR133W, strain CKI1, hits give low values 0.856 | locus YLR403W, strain SFP1, hits give low values 0.802 | locus YML070W, strain DAK1, hits give low values 0.871 | locus YMR001C, strain CDC5, hits give low values 0.896 | locus YMR205C, strain PFK2 (second series), hits give low values 0.878 | locus YMR277W, strain FCP1, hits give low values 0.903 | locus YNL006W, strain LST8, hits give low values 0.923 | locus YNL020C, strain ARK1, hits give low values 0.845 | locus YNL161W, strain CBK1, hits give low values 0.922 | locus YNL183C, strain NPR1, hits give low values 0.904 | locus YNL222W, strain SSU72, hits give low values 0.925 | locus YNL307C, strain MCK1 (second series), hits give low values 0.842 | locus YOL078W, strain AVO1, hits give low values 0.911 | locus YOL136C, strain PFK27, hits give low values 0.884 | locus YOR061W, strain CKA2, hits give low values 0.817 | locus YOR119C, strain RIO1, hits give low values 0.784 | locus YOR231W, strain MKK1, hits give low values 0.954 | locus YOR329C, strain SCD5, hits give low values 0.935 | locus YPL031C, strain PHO85, hits give low values 0.837 | locus YPL153C, strain RAD53, hits give low values 0.826 | locus YPL204W, strain HRR25, hits give low values 0.827 | locus YPL209C, strain IPL1, hits give low values 0.934 | locus YPL256C, strain CLN2, hits give low values 0.986 | locus YPR025C, strain CCL1, hits give low values 0.93 | locus YPR106W, strain ISR1, hits give low values 0.899 | locus YPR111W, strain DBF20, hits give low values 0.91 | strain NNK1, hits give low values 0.902 | strain TSCII, hits give low values 0.907
